We go through five compounds from PubChem BioAssay.

The source made the active and inactive calls.

Assay [1] deals with Plasmodium falciparum Sir2 (PF13_0152, Sir2A). The experiment in a line: pfSir2 binders on small-molecule microarrays, primary screen, biochemical, small-molecule microarray, 635 nm fluorescence (AID 1098).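 Further: score merges spot fluorescence intensity with its signal-to-noise ratio.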 Conditions: small-molecule microarray binding, fluorescence 635 nm; higher = more signal.
Assay [2] is described as follows: small-molecule microarray binders of probe aDKK1, primary screen, biochemical, biotinylated probe, 635/667 nm fluorescence (AID 1099).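 Further: score merges 667nm spot fluorescence with signal to noise across triplicate slides.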 The following applies: higher = more signal.
Assay [3] can be described thus: small-molecule microarray binders of probe aCHRDL2, primary screen, biochemical, biotinylated probe, 635/667 nm fluorescence (AID 1100). Conditions: higher = more signal.
The nature of assay [4]: splicing luciferase reporter signal modulators, primary screen, spliceosome inhibition project, cell-based, HEK293, splice +/- reporter (AID 1101).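 Further: HEK293 cells carrying a splicing-competent luciferase reporter gene; test concentration not given here.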 Conditions: luminescence, 24 h, higher = more signal, called active from +8 up or from −8 down.
Assay [5] concerns the target Fibroblast growth factor 10 (Homo sapiens) (UniProt O15520). Nature of the assay: FGF10 binders on small-molecule microarrays, primary screen, biochemical, small-molecule microarray, 635 nm fluorescence (AID 1102). Conditions: FGF10 binding, fluorescence 635 nm, higher = more signal.
In assay [6] the test system is glycogen synthase kinase-3 (GSK3A per assay name; protocol says GSK3B). Nature of the assay: GSK3 binders on small-molecule microarrays, primary screen, biochemical, small-molecule microarray, 635 nm fluorescence, GSK3A (AID 1103). Further: the record names both GSK3A and GSK3B. The following applies: small-molecule microarray binding, fluorescence 635 nm; higher = more signal.
For assay [7], the target named is Epidermal growth factor receptor (Homo sapiens) (UniProt P00533). Nature of the assay: EGFR binders on small-molecule microarrays, primary screen, biochemical, small-molecule microarray, 635 nm fluorescence (AID 1104).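 Further: score merges 667 nm emission intensity with spot signal to noise over triplicate slides.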 The following applies: EGFR binding, higher = more signal.
Assay [8] deals with Follistatin-related protein 3 (Homo sapiens) (UniProt O95633). The experiment in a line: FSTL3 binders on small-molecule microarrays, primary screen, biochemical, small-molecule microarray, 635 nm fluorescence (AID 1105).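 Further: score merges emission near 667 nm and signal to noise per printed spot across three slides.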 The following applies: FSTL3 binding, higher = more signal.
The target in assay [9] is Dickkopf-related protein 1 (Homo sapiens) (UniProt O94907). Nature of the assay: DKK1 binders on small-molecule microarrays, primary screen, biochemical, small-molecule microarray, 635 nm fluorescence scan (AID 1106).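 Further: score merges emission near 667 nm with signal to noise over three replicate slides.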 Conditions: DKK1 binding, higher = more signal.
Assay [10] concerns Inhibin beta A chain (activin A). The experiment in a line: INHBA (activin A) binders on microarrays, primary screen, biochemical, small-molecule microarray, 635 nm fluorescence scan (AID 1107).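 Further: mouse activin A protein probed at 4.33 µg/mL on printed slides; score merges bound-protein fluorescence near 667 nm with spot signal-to-noise.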 The following applies: small-molecule microarray binding, higher = more signal.
The test system of assay [11] is Human papillomavirus type 1a protein E7 (residues 44-93). The experiment in a line: HPV1a E7 fragment binders on microarrays, primary screen, biochemical, small-molecule microarray, residues 44-93, 635 nm fluorescence (AID 1108).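 Further: E7 fragment applied at 1 µg/mL in TBST for 1 h at 4 C; score combines spot fluorescence with its signal to noise ratio.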 Conditions: small-molecule microarray binding, fluorescence 635 nm; higher = more signal.
Assay [12] can be described thus: modulators of HCV replicon luciferase signal, primary screen, HCV replication inhibitor project, Huh7 cells, luciferase reporter (AID 1109).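 Further: huh7 hepatoma cells harbouring a luciferase neomycin HCV replicon reporter; luciferase luminescence as measure of HCV replicon replication; test concentration not given here.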 The following applies: 48 h, higher = more signal.
The target in assay [13] is Left-right determination factor 2 (Homo sapiens) (UniProt O00292). The experiment in a line: LEFTY2 binders on small-molecule microarrays, primary screen, biochemical, small-molecule microarray, 635 nm fluorescence scan (AID 1110). Conditions: LEFTY2 binding, higher = more signal.
Assay [14] concerns the target Calmodulin-1 (Homo sapiens) (UniProt P0DP23). Nature of the assay: CALM1 binders on microarrays, EGTA buffer, profiling panel, biochemical, small-molecule microarray, Cy5-labelled CALM1 (AID 1111).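 Further: labelled calmodulin applied in Tris saline Tween buffer holding calcium plus EGTA and DTT.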 The following applies: Cy5-CALM1 binding fluorescence, higher = more signal.
Assay [15] has the same target. Nature of the assay: calcium-bound CALM1 binders on microarrays, profiling panel, artefact control for SMM control-protein annotation, biochemical, small-molecule microarray, Cy5-labelled CALM1, plus calcium (AID 1112).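 Further: score merges spot fluorescence with signal to noise from triplicate slides.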 The following applies: Cy5-CALM1 binding fluorescence, higher = more signal.
Assay [16] is described as follows: small-molecule microarray binders of probe aWnt5a, primary screen, biochemical, biotinylated probe, 635/667 nm fluorescence (AID 1113).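 Further: score merges 667 nm fluorescence intensity with signal-to-noise per printed feature.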 The following applies: higher = more signal.
Assay [17] in a line: small-molecule microarray binders of probe aShh, primary screen, biochemical, biotinylated probe, 635/667 nm fluorescence (AID 1114).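 Further: probe is biotin-labelled aShh protein from a stem cell growth factor screen; measures binding of labelled protein to compounds printed on the slide; score merges feature fluorescence at 667 nm with signal-to-noise.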 The following applies: higher = more signal.
Assay [18] in a line: small-molecule microarray binders of probe aNog, primary screen, biochemical, biotinylated probe, 635/667 nm fluorescence (AID 1115).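 Further: probe is biotinylated aNog protein used at 0.15 µg/mL for 1 h at 4 C; z-score combines 667 nm fluorescence of each spot with its signal to noise.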 Conditions: higher = more signal.
In assay [19] the target is Torsin-1A-interacting protein 1 (Homo sapiens) (UniProt Q5JTV8). Nature of the assay: LAP1 binders from COS7 cell lysate, primary screen, small-molecule microarray, 635/667 nm fluorescence (AID 1116). Conditions: COS7-hLAP1 lysate binding, 635 nm fluorescence, higher = more signal.
For assay [20], the target named is Alpha-bungarotoxin (Bungarus multicinctus) (UniProt P60615). The experiment in a line: alpha-bungarotoxin binders on microarray, profiling panel, artefact control for SMM control protein annotation, biochemical, small-molecule microarray, Alexa647 label, 635/667 nm fluorescence (AID 1117). Conditions: alpha-BTX-A647 binding fluorescence, higher = more signal.
Alpha-bungarotoxin (Bungarus multicinctus), sequence (P60615 whole entry, looked up): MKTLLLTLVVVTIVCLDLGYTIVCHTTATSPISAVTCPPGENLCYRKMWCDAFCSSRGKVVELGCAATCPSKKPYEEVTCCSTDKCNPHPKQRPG

Left-right determination factor 2 (Homo sapiens), sequence (O00292 whole entry, looked up): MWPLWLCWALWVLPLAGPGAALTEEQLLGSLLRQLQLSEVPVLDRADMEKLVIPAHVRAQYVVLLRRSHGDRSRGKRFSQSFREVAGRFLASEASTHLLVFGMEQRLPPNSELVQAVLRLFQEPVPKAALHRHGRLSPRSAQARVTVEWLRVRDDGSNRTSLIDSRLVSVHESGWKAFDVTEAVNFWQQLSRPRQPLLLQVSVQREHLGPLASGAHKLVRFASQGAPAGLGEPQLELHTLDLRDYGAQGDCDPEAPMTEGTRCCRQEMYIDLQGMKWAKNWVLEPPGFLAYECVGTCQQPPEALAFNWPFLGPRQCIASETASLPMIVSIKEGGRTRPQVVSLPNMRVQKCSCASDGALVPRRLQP
Torsin-1A-interacting protein 1 (Homo sapiens), sequence (Q5JTV8 whole entry, looked up): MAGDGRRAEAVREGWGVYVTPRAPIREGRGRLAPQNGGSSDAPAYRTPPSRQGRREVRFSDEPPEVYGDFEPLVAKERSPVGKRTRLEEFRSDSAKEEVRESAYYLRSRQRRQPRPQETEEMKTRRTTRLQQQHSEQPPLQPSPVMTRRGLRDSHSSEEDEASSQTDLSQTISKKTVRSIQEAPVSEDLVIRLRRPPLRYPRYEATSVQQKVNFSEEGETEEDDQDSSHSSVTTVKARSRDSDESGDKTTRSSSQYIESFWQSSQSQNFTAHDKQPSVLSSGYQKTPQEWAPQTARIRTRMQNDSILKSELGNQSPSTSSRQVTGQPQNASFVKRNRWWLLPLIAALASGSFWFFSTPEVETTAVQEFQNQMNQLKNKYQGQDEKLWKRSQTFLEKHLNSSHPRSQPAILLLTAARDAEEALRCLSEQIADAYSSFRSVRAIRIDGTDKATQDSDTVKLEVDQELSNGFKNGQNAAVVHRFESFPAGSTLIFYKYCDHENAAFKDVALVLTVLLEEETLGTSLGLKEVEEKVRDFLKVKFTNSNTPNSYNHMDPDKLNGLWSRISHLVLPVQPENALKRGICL
Fibroblast growth factor 10 (Homo sapiens), sequence (O15520 whole entry, looked up): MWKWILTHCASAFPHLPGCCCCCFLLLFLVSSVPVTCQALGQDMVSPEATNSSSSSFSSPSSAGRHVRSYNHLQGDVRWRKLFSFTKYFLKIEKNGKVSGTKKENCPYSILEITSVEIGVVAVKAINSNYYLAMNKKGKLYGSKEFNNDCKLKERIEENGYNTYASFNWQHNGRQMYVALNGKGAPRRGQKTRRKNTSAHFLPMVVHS
Follistatin-related protein 3 (Homo sapiens), sequence (O95633 whole entry, looked up): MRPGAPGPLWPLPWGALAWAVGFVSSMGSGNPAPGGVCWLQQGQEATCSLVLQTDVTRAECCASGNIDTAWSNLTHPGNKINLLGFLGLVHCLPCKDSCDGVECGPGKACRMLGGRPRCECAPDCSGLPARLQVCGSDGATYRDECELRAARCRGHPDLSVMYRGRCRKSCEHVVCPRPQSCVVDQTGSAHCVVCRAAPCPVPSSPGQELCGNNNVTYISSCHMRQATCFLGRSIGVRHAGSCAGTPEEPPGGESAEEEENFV
Epidermal growth factor receptor (Homo sapiens), sequence (P00533 whole entry, looked up): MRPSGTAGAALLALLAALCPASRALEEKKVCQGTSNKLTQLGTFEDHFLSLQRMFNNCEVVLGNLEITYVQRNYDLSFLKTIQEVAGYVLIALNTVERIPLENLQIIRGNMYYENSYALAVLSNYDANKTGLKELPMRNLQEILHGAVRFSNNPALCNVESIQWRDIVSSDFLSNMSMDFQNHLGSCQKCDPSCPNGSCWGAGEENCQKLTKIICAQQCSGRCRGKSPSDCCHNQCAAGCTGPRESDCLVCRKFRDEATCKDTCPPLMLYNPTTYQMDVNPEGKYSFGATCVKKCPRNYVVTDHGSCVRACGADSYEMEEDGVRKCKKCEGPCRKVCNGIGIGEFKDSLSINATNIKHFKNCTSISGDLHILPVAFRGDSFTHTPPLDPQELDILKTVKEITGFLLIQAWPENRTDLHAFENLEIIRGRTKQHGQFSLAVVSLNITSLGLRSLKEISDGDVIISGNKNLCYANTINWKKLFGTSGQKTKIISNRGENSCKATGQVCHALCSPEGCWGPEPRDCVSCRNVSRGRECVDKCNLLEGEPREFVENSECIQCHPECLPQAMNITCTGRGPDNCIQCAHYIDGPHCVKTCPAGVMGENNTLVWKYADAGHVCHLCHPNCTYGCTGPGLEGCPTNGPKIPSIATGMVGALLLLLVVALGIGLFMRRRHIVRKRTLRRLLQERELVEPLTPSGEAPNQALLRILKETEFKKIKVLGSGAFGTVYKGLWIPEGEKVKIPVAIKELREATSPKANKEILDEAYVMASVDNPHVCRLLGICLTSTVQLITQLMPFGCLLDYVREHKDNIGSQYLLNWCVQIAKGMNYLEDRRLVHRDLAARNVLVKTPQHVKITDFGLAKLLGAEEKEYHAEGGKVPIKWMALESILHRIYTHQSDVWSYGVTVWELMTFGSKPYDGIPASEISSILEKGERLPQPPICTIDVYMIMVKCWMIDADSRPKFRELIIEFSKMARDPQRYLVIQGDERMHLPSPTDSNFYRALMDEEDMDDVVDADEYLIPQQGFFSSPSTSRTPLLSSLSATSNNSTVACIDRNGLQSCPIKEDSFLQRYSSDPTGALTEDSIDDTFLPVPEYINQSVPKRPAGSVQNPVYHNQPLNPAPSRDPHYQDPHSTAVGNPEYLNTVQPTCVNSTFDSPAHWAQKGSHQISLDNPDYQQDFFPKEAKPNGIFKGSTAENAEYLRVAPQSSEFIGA
Dickkopf-related protein 1 (Homo sapiens), sequence (O94907 whole entry, looked up): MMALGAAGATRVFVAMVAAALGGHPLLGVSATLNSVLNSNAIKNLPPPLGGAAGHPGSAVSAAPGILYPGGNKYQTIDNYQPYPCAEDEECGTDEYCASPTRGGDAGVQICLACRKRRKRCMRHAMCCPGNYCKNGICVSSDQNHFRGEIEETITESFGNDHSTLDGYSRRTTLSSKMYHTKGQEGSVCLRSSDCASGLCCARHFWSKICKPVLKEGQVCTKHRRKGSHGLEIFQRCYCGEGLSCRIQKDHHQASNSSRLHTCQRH

Regarding `COc1ccc(CCNC(=O)[C@@]2(c3ccc([N+](=O)[O-])cc3)CC(=O)N(CC34CC5CC(CC(C5)C3)C4)[C@@H]2c2ccc(CO)cc2I)cc1`, the composite z-score was 1.01 in assay [1]; -0.153 in assay [2]; -0.263 in [3]; 1.15 in assay [5]; 1.04 in assay [6]; 0.233 in [7]. The composite z-score in [8] is 0.861; in [9], 0.424; in [10], -0.444; in [11], 1.38; in [13], 0.261; in assay [14], 0.408. In addition, the composite z-score in [15] is -0.266; in assay [16], -0.0643; in assay [17] it was -0.312; in [18], 0.769; in assay [19], 0.757; in assay [20], 0.962. The z-score in assay [4] is -0.287 (inactive); in [12] it was -3.41.

Take `COCCCNC(=O)[C@@]1(Cc2ccccc2CN=[N+]=[N-])N=C(c2ccc(OCCCO)cc2)O[C@H]1c1ccccc1CN=[N+]=[N-]`: the composite z-score in assay [1] was 1.25; in [2] it was 0.616; in assay [3] it was 1.09; in assay [5] it was 1.43; in [6], 0.186; in assay [7], -0.334. Further, the composite z-score in assay [8] is 0.299; in [9] it was -0.629; in assay [10], 0.849; in [11], 1.37; in assay [13], -0.443; in assay [14], 1.36. Besides, the composite z-score in assay [15] was 0.875; in assay [16], 0.173; in assay [17], 0.311; in assay [18], -0.69; in assay [19], 0.852; in assay [20], 1.84. The z-score in assay [4] was -1.51 (inactive); in [12] it was -3.39.

`COc1ccc([Si](C)(C)[C@H]2[C@H](CC(=O)N3CCC[C@H]3CO)O[C@@]3(C(=O)N(Cc4cccc(N5CCOC5=O)c4)c4ccccc43)[C@@H]2C)cc1`: the composite z-score was 0.927 in assay [1]; -0.195 in assay [2]; -0.425 in [3]; 0.578 in assay [5]; 0.712 in assay [6]; 0.909 in assay [7]. The composite z-score is 1.3 in assay [8]; 0.437 in assay [9]; 1.11 in assay [10]; 1.23 in assay [11]; 1.05 in assay [13]; -0.133 in assay [14]. The composite z-score was -0.834 in [15]; -0.124 in assay [16]; -0.0553 in assay [17]; 0.0258 in [18]; 0.368 in [19]; 1.58 in assay [20]. Also, the z-score in [4] is -0.298 (inactive); in assay [12] it was -2.44.

`COc1ccc([C@H]2C[C@H]3C(Br)=C[C@@]2(CO)C(=O)[C@]32CO2)cc1`: the composite z-score is -0.194 in assay [1]; -0.118 in assay [2]; 0.565 in [3]; -0.0884 in [5]; -0.516 in assay [6]; 0.197 in [7]. For the same compound, the composite z-score in assay [8] was -0.387; in assay [9] it was -0.198; in assay [10] it was 1.32; in assay [11] it was -0.368; in assay [13], 0.122; in assay [14], -0.282. Further, the composite z-score is -0.38 in assay [15]; 0.0286 in assay [16]; -0.262 in assay [17]; -0.0827 in assay [18]; 0.291 in [19]; 0.0471 in assay [20]. Moreover, the z-score in assay [4] is -0.206 (inactive); in assay [12], -2.02.

For `CCCC(=O)N(CCc1c[nH]c2ccccc12)[C@@H]1CC(C(=O)NCCO)=C[C@H](Oc2c(I)cc(CO)cc2OC)[C@H]1O`, the composite z-score in assay [1] was -0.575; in assay [2], -0.334; in assay [3], -0.516; in [5] it was -0.0122; in assay [6], -0.431; in assay [7], 0.164. In addition, the composite z-score in [8] is 0.0027; in assay [9], 0.404; in [10], 0.181; in assay [11], 0.434; in assay [13], 0.362; in assay [14] it was -0.0781. In addition, the composite z-score is -0.36 in [15]; -0.129 in [16]; -0.221 in assay [17]; -0.234 in assay [18]; 0.0957 in [19]; -0.0162 in assay [20]. In addition, the figures for the z-score in [4] and in assay [12] were -0.125 (inactive) and 0.354, respectively.
